Screening data deposited in PubChem BioAssay by Paczesny and Yang Labs, IUPUI and University of Michigan.
Many of the other results were omitted from the sample, so hits are more common in it than they were.
ST2 inh: IL1RL1 inhibition; Q01638; AlphaLISA ST2-Fc/biotin-IL-33 interaction, 1 h; inhibition, % for hits at 17 µM; 78,000 tested, 2.3% active; AID 1259354; in the data active = inhibition above about 30%
Target sequence (Q01638 whole entry, looked up): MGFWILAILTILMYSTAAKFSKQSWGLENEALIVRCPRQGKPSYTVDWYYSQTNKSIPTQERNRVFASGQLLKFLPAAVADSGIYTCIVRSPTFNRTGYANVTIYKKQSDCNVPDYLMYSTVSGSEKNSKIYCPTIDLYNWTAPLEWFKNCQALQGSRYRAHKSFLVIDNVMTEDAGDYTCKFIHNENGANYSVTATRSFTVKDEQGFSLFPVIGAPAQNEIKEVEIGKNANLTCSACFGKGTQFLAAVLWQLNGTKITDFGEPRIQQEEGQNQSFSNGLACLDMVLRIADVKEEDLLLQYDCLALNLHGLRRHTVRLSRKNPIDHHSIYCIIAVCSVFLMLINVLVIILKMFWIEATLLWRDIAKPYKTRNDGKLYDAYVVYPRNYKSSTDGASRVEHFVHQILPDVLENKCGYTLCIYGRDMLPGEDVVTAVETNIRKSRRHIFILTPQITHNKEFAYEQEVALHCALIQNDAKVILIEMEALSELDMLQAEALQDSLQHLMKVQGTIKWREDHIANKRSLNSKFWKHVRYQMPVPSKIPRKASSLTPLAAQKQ
Numbers stand for hits; – = inactive; ! = a repeat was not active.

SMILES	ST2 inh
Cc1cc(C)cc(CCC(=O)N(C)CCc2cn[nH]c2)c1	–
O=C(c1ccccc1)c1c(O)cc(-c2ccccc2)oc1=O	–
Cc1ccccc1C1=N/C(=C\c2ccc(N(C)C)cc2)C(=O)O1	40%
Cc1cccc(S(=O)(=O)N2CCSC2c2ccc(Br)cc2)c1 (stereo unspecified)	–
CCN(c1ccccc1)S(=O)(=O)c1cc([N+](=O)[O-])ccc1N	32.0%
Cc1ccc(-c2csc(NC(=O)c3cc(=O)c4ccccc4o3)n2)cc1C	–
COc1ccc(-c2csc(/C(C#N)=C/c3cccs3)n2)cc1	50.0%
COc1ccc(S(=O)(=O)N2CCSC2c2ccccc2)cc1 (stereo unspecified)	–
COc1cc(/C=C2/SC(=Nc3ccccc3)NC2=O)ccc1OCC#N	32%
Cc1cc(NC(=O)CS(=O)(=O)c2cn(Cc3cccc(F)c3)c3ccccc23)no1	–
CCCc1ccc(OCC(=O)O)cc1	–
Cc1ccc2c(c1)c1c3n2CCN(C(=O)c2ccccc2)C3CCC1 (stereo unspecified)	30%
COc1ccc(NC(=O)O[C@@H]2CO[C@H]3[C@@H]2OC[C@@H]3Nc2nccc(-c3cccs3)n2)cc1	–
COc1ccc2cc3cc(C(=O)NCCCN4CC(C)CC(C)C4)oc3nc2c1 (stereo unspecified)	–
CCC1(C)Cc2c(sc3nc(SC)n(-c4ccc(OC)cc4)c(=O)c23)CO1 (stereo unspecified)	–
COc1ccc(C2CC(c3ccc(C)cc3)=NN2S(=O)(=O)c2ccccc2)cc1 (stereo unspecified)	–
CC(=O)Nc1ccc(CN2CCN(c3ccc(Cl)cc3)CC2)cc1	–
Cc1ccc(-n2c(=O)c3sccc3n(CC(N)=O)c2=O)cc1F	–
O=C(O)c1ccc2c(c1)C(=O)/C(=C\c1ccc([N+](=O)[O-])o1)C2=O	91%
CC(C)NC(=O)C(=O)NCc1ccc(Cl)cc1	–
O=C(O)c1cccc(NC(=O)c2ccc3c(c2)C(=O)N(c2nccs2)C3=O)c1	–
CCCOc1ccc(-c2nc3s/c(=C\c4ccco4)c(=O)n3n2)cc1	–
COc1cccc(NC(=O)O[C@@H]2CO[C@H]3[C@@H]2OC[C@@H]3Nc2nccc(-c3ccc(-c4ccccc4)cc3)n2)c1	–
Cn1c(=O)c2c(nc(N3CCCCC3)n2CCSc2nc3ccccc3o2)n(C)c1=O	36.0%!
O=C(CNS(=O)(=O)c1ccc(Br)s1)N1CCN(c2ccccc2Cl)CC1	–
SMILES	ST2 inh
CC(C)CCOC(=O)C1C2C=CC3(CN(Cc4cccs4)C(=O)C13)O2 (stereo unspecified)	–
CCc1ccc(NC(=O)c2noc3c2CC(C(C)(C)C)CC3)cc1 (stereo unspecified)	53.0%
Cc1cccc(N=c2oc3ccc(Br)cc3cc2C(N)=O)c1	–
CCOc1ccc(NC(=O)c2cccc([N+](=O)[O-])c2)cc1	–
CCOc1ccc(/C=C2\C(=O)NN(c3cccc(Br)c3)C2=O)cc1OCC	–
O=C(NCC1(O)CCCNCC1)C1(c2ccc(Cl)cc2)CCCCC1 (stereo unspecified)	–
COc1ccc(-c2csc(/C(C#N)=C\c3ccc(F)cc3)n2)cc1OC	–
COc1ccc(OC)c(/C=C2/C=C(c3cc(OC)ccc3OC)OC2=O)c1	41%
C=CCc1cc(OC)c(O)c(-c2cc(CC=C)cc(OC)c2O)c1	41.0%
COc1ccc2cc3cc(C(=O)Nc4ccc(C)cc4Cl)oc3nc2c1	–
O=C(O)c1ccc(NCc2cccs2)cc1	–
CC1(C)CC(NC(=O)C(=O)Nc2ccc(C(C)(C)C)cc2)CC(C)(C)N1	–
CCN(c1ccccc1)S(=O)(=O)c1ccc(OC)c(OC)c1	–
COc1cc(C(=O)NC2CC(=O)N(c3cccc(F)c3)C2)cc(OC)c1OC (stereo unspecified)	–
CC(C)(C)C1CCc2onc(C(=O)NCc3ccc(Cl)cc3)c2C1 (stereo unspecified)	–
Cc1cc(N2CCC(C)CC2)nc2ccc(NC(=O)c3ccc4c(c3)OCO4)cc12	–
CCCC1CCC(C(=O)NC(C(=O)O)C(C)C)CC1 (stereo unspecified)	–
Cc1ccc(NC(=O)c2cccc(S(=O)(=O)Nc3cccc(C(=O)O)c3)c2)cc1	–
Cc1cccc(NC(=O)CCC2CCN(C(=O)c3ccc4ncccc4c3)CC2)c1	–
Cc1nsc(NC(=O)NC2CCc3ccccc3C2)n1 (stereo unspecified)	–
O=[N+]([O-])c1ccc(CN2C[C@H](O)C[C@H]2c2nc(-c3ccc(C(F)(F)F)cc3)no2)cc1	–
COc1cc(C=C2C(=O)OC(C)(C)OC2=O)cc(Cl)c1O	–
CCN1CCN(C(=O)CCC2CCN(Cc3cccc4c3OCO4)CC2)CC1	–
COc1ccccc1-c1cc(C(=O)Nc2sc3c(c2C#N)CCCC3)no1	–
Cc1cc(C)n(-c2n[nH]c(=O)c3ccccc23)n1	–
SMILES	ST2 inh
COc1ccc2cc3cc(C(=O)NCc4ccc(F)cc4)sc3nc2c1	31%
Cc1occc1C(=O)NCCCNc1cccnc1	–
CC1(c2ccccc2)OC(=O)C(=Cc2ccc(O)cc2)C(=O)O1 (stereo unspecified)	–
COc1ccc(/C=C2\C=C(c3ccc(Cl)cc3)OC2=O)c(C)c1	–
CCCCOc1ccc(/C=C2\N=C(c3cccc([N+](=O)[O-])c3)OC2=O)cc1	–
COc1ccc(S(=O)(=O)Nc2cccc([N+](=O)[O-])c2C)cc1	–
N#CSc1ccc(NC2(c3ccccc3)C(=O)c3ccccc3C2=O)cc1	34%
Cc1cc(NC(=O)c2cc(-c3ccc(Br)cc3)on2)n(-c2ccccc2)n1	–
Cc1cccc(-n2c(CN3CCNCC3)nc3cccnc32)c1	–
COc1cc(-c2[nH]ncc2CN(CCO)Cc2ccccc2)cc(OC)c1OC	–
CNC(=O)c1nc(CN2CCC(N3CCCC3=O)CC2)no1	–
CCOc1ccc(-n2c(SCC(=O)N3CCCCC3)nc3c(c2=O)SCC3)cc1	–
NC(=O)CSc1nc2c([nH]c3ccccc32)c(=O)n1-c1ccccc1	–
O=C(CCC1CCN(Cc2cc(F)ccc2-n2cccn2)CC1)N1CCCC1	–
CCc1c(C)nn(Cc2nc(CC3CCN(C)CC3)no2)c1C	–
O=[N+]([O-])c1ccc(-c2nnc(SCc3ccccc3)o2)cc1	–
COc1cc(C2NC(=O)CCC2[N+](=O)[O-])cc(Cl)c1O (stereo unspecified)	–
Cc1oc2cc(OCC#N)ccc2c(=O)c1-c1ccc2c(c1)OCCCO2	–
Cc1ccc(S(=O)(=O)N2CCC(n3c(C)nc4cccnc43)CC2)cc1C	–
COc1ccccc1NC(=O)C(C)SCc1ccccc1 (stereo unspecified)	–
COc1ccc2oc(=Nc3ccccc3OC)c(C(N)=O)cc2c1	–
N#Cc1ccc(-c2ccccc2)nc1SCC(=O)c1ccc(O)c(O)c1	–
COc1ccc(-c2nnc(/C=C/c3ccccc3)o2)cc1	–
N#C/C(=C\c1ccc(Br)cc1)c1nc(C2CC2)cs1	49%
CC1=C(C#N)C(=O)NC(=O)/C1=C\c1ccc(-c2cc(C)c(C)cc2[N+](=O)[O-])o1	34%
COc1ccc(-c2noc([C@@H]3C[C@@H](O)CN3Cc3cccc(C#N)c3)n2)cc1	58.0%
C=C(C)C1Cc2c(cc(O)c3c2OC2C(O)Oc4cc(OC)c(OC)cc4C2C3=O)O1 (stereo unspecified)	–
